Measurements: the supplement of paper PMC10849652
About 8,800 targets were measured; listed, in parts, are those with a hit and a random draw of the rest. About 0.5% of all pairs of compound and target were hits.

How the values were obtained:
Experiment in all cases: log2 fold change, soluble protein after heating vs DMSO (PISA); higher = thermal stabilisation; K562 lysate, 10 uM; active = over 0.2 and 3.5 SD of the protein, either way, in both replicates (recomputed)
[1] = compound: C1=CC=C(C=C1)[C@H](COC2=CC3=C(C=C2)NC(=O)N3)NC(=O)C4=CC=CN(C4=O)CC5=CC(=C(C=C5)F)F
Outline: (§1)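 Soluble protein was defined as the supernatant remaining after 21,000xg for 90 min, following pooling of heated aliquots and adjustment to 0.5% NP-40 at 4°C. Before that, crude K562 extract at 1 mg/mL protein in PBS pH 7.4 with 1 mM MgCl2 was treated with 10 μM compound for 30 min and heated for 3 min across 48°C-58°C. Quantification used TMTpro 16plex LC-MS/MS with channel sums equalised, and values are log-two fold changes in thermal stability relative to solvent controls from duplicates.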

[2] = compound: CC1=C(SC2=C1C(=N[C@H](C3=NN=C(N32)C)CC(=O)N)C4=CC=C(C=C4)Cl)C
Outline: as §1

[3] = compound: CC1=C2C(=CC=C1)N=C(N(C2=O)C3=CC=CC=C3C)CN4C=NC5=C(N=CN=C54)N
Outline: as §1

[4] = compound: Cc1sc2c(c1C)C(c1ccc(Cl)cc1)=N[C@@H](CC(=O)OC(C)(C)C)c1nnc(C)n1-2
Outline: as §1

[5] = compound: c1ccc([C@@H]2C[C@H]2NC2CCNCC2)cc1
Outline: as §1

Measured: log2 fold change

TMEM87A (UniProt Q8NBN3)
inactive: [1] 0.066 | [2] -0.014 | [3] -0.011 | [4] -0.011 | [5] -0.128

TEX30 (UniProt Q5JUR7)
Chain of UniProt Q5JUR7 (Q5JUR7 whole entry, looked up): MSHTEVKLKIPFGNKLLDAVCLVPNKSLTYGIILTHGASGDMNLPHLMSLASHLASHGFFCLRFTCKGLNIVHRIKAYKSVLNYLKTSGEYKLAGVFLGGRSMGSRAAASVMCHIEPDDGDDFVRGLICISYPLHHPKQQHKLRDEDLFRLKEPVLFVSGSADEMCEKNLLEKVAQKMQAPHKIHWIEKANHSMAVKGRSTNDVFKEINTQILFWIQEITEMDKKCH
inactive: [1] -0.074 | [2] 0.066 | [3] -0.006 | [4] -0.1 | [5] -0.038

TNPO3 (UniProt Q9Y5L0)
Chain of UniProt Q9Y5L0 (Q9Y5L0 whole entry, looked up): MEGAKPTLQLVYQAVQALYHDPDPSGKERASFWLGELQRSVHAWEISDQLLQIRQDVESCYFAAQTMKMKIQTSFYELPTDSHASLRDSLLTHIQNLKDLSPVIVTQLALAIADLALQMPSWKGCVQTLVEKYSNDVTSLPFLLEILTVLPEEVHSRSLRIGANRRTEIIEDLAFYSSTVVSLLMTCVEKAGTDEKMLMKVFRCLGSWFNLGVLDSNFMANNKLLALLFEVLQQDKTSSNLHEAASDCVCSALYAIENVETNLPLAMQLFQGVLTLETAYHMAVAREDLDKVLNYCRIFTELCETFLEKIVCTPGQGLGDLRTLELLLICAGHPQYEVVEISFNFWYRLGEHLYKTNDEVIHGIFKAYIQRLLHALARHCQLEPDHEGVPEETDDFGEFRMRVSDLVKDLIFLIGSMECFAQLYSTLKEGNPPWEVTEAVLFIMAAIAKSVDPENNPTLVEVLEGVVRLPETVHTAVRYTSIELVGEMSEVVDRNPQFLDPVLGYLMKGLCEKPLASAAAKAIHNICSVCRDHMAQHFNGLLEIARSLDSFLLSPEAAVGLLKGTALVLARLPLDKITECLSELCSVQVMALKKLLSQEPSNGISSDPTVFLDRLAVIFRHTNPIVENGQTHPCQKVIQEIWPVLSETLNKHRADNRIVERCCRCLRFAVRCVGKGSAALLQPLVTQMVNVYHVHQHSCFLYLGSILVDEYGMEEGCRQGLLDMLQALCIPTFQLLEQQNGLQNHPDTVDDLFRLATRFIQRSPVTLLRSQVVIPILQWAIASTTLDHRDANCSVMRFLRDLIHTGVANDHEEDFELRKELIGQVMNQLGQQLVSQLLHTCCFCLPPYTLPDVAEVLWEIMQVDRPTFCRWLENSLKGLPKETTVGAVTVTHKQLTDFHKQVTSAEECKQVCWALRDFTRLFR
inactive: [1] -0.024 | [2] 0.07 | [3] -0.003 | [4] 0.009 | [5] -0.029

TPD52L2 isoform 7 (UniProt O43399)
Chain of UniProt O43399 (O43399 whole entry, looked up): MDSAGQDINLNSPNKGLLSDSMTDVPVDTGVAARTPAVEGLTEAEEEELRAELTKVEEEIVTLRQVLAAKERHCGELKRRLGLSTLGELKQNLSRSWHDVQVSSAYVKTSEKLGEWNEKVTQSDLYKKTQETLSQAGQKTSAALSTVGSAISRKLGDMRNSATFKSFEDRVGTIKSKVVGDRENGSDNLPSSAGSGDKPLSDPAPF
inactive: [1] 0.046 | [2] -0.036 | [3] -0.024 | [4] 0.024 | [5] -0.058

UBA1 (UniProt P22314)
inactive: [1] -0.018 | [2] 0.043 | [3] 0 | [4] 0.045 | [5] 0.04

UBE2L6 (UniProt O14933)
Chain of UniProt O14933 (O14933 whole entry, looked up): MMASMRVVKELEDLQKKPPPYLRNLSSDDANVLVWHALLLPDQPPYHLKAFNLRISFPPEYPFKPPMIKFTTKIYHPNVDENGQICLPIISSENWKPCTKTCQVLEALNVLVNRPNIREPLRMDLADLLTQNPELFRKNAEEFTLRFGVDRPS
inactive: [1] -0.01 | [2] 0 | [3] -0.068 | [4] 0.032 | [5] 0.008

TTC4 (UniProt O95801)
Chain of UniProt O95801 (O95801 whole entry, looked up): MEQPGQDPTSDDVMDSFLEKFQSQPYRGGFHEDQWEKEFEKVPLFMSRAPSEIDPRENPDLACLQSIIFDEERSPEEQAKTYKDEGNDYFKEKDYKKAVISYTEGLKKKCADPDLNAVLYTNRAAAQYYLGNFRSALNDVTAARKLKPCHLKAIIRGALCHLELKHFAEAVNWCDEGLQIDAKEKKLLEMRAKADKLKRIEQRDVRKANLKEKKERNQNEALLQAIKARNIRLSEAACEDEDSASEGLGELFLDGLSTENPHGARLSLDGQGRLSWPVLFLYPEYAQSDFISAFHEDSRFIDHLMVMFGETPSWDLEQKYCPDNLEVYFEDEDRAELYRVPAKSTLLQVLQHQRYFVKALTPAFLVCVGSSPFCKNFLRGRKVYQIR
inactive: [1] -0.018 | [2] -0.003 | [3] 0.001 | [4] 0.033 | [5] -0.013

TRMT2A (UniProt Q8IZ69)
inactive: [1] 0.003 | [2] 0.02 | [3] 0.003 | [4] 0.02 | [5] 0.027

TCP11L1 (UniProt Q9NUJ3)
Chain of UniProt Q9NUJ3 (Q9NUJ3 whole entry, looked up): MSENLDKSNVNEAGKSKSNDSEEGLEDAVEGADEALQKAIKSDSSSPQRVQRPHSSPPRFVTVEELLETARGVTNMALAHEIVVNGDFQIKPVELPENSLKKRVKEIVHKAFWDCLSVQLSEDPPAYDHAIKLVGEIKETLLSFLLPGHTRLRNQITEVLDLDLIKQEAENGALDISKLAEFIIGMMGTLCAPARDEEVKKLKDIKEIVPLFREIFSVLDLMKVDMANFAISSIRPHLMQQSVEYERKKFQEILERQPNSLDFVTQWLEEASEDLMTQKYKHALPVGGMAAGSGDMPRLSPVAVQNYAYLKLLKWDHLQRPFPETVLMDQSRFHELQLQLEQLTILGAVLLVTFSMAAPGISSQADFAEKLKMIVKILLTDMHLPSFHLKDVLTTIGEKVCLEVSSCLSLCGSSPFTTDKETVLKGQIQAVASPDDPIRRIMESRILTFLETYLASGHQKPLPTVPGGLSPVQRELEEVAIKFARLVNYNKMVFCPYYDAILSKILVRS
inactive: [1] -0.023 | [2] -0.031 | [3] -0.02 | [4] -0.021 | [5] -0.095

THAP9 (UniProt Q9H5L6)
inactive: [1] 0.024 | [2] 0.039 | [3] 0.165 | [4] -0.194 | [5] -0.284

TUBGCP2 isoform 4 (UniProt Q9BSJ2)
Chain of UniProt Q9BSJ2 (Q9BSJ2 whole entry, looked up): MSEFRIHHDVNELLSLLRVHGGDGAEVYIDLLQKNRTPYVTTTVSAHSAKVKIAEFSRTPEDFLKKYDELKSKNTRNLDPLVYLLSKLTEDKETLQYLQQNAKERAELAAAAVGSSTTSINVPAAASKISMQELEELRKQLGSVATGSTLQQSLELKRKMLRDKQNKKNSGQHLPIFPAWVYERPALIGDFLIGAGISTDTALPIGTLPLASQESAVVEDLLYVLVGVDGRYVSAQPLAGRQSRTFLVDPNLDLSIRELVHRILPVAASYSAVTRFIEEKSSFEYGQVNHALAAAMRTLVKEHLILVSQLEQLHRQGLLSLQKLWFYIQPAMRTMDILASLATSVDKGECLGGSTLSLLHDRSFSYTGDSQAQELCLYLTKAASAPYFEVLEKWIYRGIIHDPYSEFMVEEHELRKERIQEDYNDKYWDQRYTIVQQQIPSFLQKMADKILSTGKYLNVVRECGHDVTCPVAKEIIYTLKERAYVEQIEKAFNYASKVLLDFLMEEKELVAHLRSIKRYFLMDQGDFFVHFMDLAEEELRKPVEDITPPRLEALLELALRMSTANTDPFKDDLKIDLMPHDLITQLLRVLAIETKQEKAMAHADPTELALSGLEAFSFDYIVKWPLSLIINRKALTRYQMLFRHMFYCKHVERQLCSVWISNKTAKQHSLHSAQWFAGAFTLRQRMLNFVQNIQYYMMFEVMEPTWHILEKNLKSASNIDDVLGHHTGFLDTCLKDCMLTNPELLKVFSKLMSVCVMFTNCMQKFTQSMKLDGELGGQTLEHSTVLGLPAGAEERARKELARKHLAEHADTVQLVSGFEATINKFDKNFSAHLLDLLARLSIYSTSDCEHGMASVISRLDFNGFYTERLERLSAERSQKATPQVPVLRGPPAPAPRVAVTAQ
inactive: [1] 0.009 | [2] -0.015 | [3] 0.035 | [4] 0.018 | [5] 0.097

TUBB1 (UniProt Q9H4B7)
inactive: [1] -0.005 | [2] 0.019 | [3] 0.008 | [4] 0.063 | [5] 0.087

TFIP11 (UniProt Q9UBB9)
Chain of UniProt Q9UBB9 (Q9UBB9 whole entry, looked up): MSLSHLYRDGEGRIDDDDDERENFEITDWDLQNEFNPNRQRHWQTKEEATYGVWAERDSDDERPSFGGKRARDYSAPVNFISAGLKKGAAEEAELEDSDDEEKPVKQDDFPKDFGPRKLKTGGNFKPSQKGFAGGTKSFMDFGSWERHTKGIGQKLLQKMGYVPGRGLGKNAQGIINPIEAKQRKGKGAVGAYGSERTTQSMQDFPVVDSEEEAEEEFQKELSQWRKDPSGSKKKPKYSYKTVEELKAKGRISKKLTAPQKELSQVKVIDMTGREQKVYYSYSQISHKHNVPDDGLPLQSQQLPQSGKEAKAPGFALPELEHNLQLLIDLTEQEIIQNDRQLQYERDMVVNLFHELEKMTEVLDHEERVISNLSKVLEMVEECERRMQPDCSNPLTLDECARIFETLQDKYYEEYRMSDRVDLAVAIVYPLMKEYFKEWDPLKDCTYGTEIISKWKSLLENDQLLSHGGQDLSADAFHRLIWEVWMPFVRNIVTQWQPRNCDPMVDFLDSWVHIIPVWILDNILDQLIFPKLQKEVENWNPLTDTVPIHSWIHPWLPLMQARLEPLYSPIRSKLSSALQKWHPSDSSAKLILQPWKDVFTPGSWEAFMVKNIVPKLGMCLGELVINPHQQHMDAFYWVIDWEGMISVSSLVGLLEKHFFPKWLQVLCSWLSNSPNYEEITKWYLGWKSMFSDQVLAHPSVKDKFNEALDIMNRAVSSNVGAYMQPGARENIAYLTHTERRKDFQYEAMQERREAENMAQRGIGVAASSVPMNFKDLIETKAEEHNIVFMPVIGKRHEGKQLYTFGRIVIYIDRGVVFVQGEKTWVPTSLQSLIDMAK
inactive: [1] -0.033 | [2] -0.022 | [3] 0.007 | [4] -0.002 | [5] 0.044

TGOLN2 isoform 7 (UniProt O43493)
Chain of UniProt O43493 (O43493 whole entry, looked up): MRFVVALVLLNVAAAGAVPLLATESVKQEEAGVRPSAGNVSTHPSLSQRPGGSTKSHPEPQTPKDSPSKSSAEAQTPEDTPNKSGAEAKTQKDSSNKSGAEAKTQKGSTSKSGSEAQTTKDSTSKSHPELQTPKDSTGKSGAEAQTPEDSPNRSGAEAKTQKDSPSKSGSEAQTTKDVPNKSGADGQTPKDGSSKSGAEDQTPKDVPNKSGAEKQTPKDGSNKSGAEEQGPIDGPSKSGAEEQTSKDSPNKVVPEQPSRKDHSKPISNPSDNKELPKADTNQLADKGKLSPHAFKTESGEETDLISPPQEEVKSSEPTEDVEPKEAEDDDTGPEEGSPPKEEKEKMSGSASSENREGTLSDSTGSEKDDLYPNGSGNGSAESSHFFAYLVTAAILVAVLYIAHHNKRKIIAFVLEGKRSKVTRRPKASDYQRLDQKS
inactive: [1] 0.065 | [2] -0.029 | [3] -0.015 | [4] -0.017 | [5] -0.069

TBK1 (UniProt Q9UHD2)
inactive: [1] -0.012 | [2] 0.021 | [3] -0.031 | [4] -0.003 | [5] -0.023

TRA2A (UniProt Q13595)
Chain of UniProt Q13595 (Q13595 whole entry, looked up): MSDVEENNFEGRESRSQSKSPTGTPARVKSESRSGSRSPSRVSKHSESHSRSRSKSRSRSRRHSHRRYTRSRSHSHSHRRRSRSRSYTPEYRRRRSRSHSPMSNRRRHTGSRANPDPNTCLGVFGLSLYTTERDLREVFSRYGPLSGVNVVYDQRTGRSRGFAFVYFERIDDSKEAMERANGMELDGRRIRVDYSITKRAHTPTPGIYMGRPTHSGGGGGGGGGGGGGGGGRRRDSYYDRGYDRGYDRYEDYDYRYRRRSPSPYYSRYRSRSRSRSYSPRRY
inactive: [1] -0.076 | [2] 0.065 | [3] 0.034 | [4] -0.054 | [5] 0.004
